Shown are actives, neighbours in structure and some others; about 4.1% of the full set was active somewhere.
DAX1 inh-1: DAX1 (NR0B1) inhibition, primary screen; 370,000 tested, 1.1% active; HEK293T StAR-luciferase reporter, SF-1/DAX-1 repression relief; inhibition, % at 6.8 µM;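 active = inhibition above the mean over all tested compounds plus 3 SD, cut at about 3.6% in these data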;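 note: higher inhibition means more luminescence from relief of DAX-1 repression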
ssDAF-12 act: activators of S. stercoralis DAF-12 nuclear receptor; activation, % at 6.8 µM; 370,000 tested, 1% active; HEK293 ssDAF-12/GRIP1 lit1-tk-luc reporter, luminescence; % of 3 µM dafachronic acid response;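 active = activation above the mean over all tested compounds plus 3 SD, cut at about 0.9% in these data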
hcDAF-12 act: H. contortus DAF-12 activation, primary screen; HEK293 hcDAF-12 lit1-tk-luc reporter, luminescence; 0% DMSO, 100% Δ7-dafachronic acid; activation, % at 6.8 µM; 370,000 tested, 1.4% active; AID 652067;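 active = activation above the mean of all tested compounds plus 3 SD, cut at about 5.5% in these data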
hgDAF12 agonist: hgDAF-12 agonism, primary luciferase screen; HEK293 GAL4-hgDAF12 UAS-luciferase reporter, agonist luminescence; normalized to butyrate control; 370,000 tested, 1.8% active; AID 687014; activation, % at 6.8 µM;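 active = activation above a cutoff set at the mean of all screened compounds plus 3 SD, cut at about 10% in these data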
DAX1 inh-2: NR0B1 (DAX1) inhibition. 340,000 tested, 0.99% active. inhibition, % at 6.75 µM. HEK293 Gal4-DAX1 luciferase reporter, luminescence. P51843. AID 504766;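 active = inhibition above the mean over all tested compounds plus 3 SD, cut at about 4.2% in these data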;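 note: inhibition shows as a rise in luminescence from relieved DAX1 repression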
Target sequence (P51843 207-470 limits assumed): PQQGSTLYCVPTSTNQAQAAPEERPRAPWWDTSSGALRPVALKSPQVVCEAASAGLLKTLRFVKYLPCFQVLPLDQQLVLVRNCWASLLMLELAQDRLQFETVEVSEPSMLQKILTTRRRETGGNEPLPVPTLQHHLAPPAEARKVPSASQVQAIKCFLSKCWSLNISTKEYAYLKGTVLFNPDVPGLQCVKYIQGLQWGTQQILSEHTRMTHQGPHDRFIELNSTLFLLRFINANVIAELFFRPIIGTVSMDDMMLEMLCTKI
Large screens that a line does not name were inactive.

O=C(Cc1cn2ccsc2n1)NCc1ccccc1	hcDAF-12 act 6.0
O=C(Nc1ccccc1F)c1ccc(OCc2ccccc2)cc1	hgDAF12 agonist 10.7
NC(=O)CSc1nc2sc(-c3ccccc3)cc2c(=O)n1N	none
COc1cccc(CNC(=O)[C@H]2CCCN2C(=O)[C@H]2CCCN2C(=O)c2ccc(C)cc2)c1	none (no result: DAX1 inh-2)
CC(C)n1nnnc1C1c2ccccc2C(=O)N1CCOc1ccccc1 (centres undefined)	hgDAF12 agonist 12.5 (no result: DAX1 inh-2)
CC(C)(C)Cc1c(-c2cccc(Cl)c2)nc2ccc(Br)cn12	ssDAF-12 act 2.1 (no result: DAX1 inh-2)
O=C(N/N=C/c1ccco1)c1[nH]ncc1Br	DAX1 inh-2 7.1
Cc1cc(C(=O)NNC(C)Cc2ccccc2)no1 (centres undefined)	DAX1 inh-2 4.3
Cc1ccc2nc(NCc3ccccc3)[nH]c2c1	hgDAF12 agonist 10.6
C=C(C)CNC(=O)c1ccc2nc(Cc3ccc(OC)cc3)oc2c1	hgDAF12 agonist 12.9, DAX1 inh-2 6.3
CC(C)(C)OC(=O)CNC(=O)c1[nH]cnc1C(=O)Nc1ccc(Cl)cc1	none
Cc1onc(-c2ccccc2)c1C(=O)Nc1ccc(NC(=O)c2c(-c3ccccc3)noc2C)cc1	DAX1 inh-2 5.1
CCOC(=O)C1CC(=NO)c2ccc(OC)c(OC)c2C1 (centres undefined)	none
CO[C@H]([C@H](C)/C=C/N(C)C=O)[C@@H](C)C(=O)CC[C@H](C)[C@H](O)[C@H](C)[C@H]1OC(=O)/C=C/C(C)=C/C[C@H](O)C[C@@H]2C=CC[C@@H](C[C@H](OC)[C@@H](CO)[C@@H](OC)C[C@@H](OC)[C@@H]1C)O2	none (no result: DAX1 inh-1, DAX1 inh-2)
O=C(N/N=C/c1cccc2ccccc12)c1ccccc1Cl	none
O=C(Nc1cc(C(F)(F)F)ccc1N1CCOCC1)c1cn2ccccc2n1	DAX1 inh-2 6.6
CCCC[C@H]1C2CC(OC(=O)Nc3cccc(F)c3)C(C2)[C@H]2CCCCN21 (some centres undefined)	none (no result: DAX1 inh-2)
CCCNc1c(N)n(-c2ccccc2)c(=O)[nH]c1=O	DAX1 inh-2 6.1
N=C1C(=O)OCC1c1ccccc1NC(=O)Nc1ccccc1 (centres undefined)	DAX1 inh-2 7.1
COc1cc(C(=O)NC2CCCCN(Cc3cccc(C(F)(F)F)c3)C2=O)cc(OC)c1OC (centres undefined)	none (no result: DAX1 inh-2)
O=C(NCCCN1CCOCC1)c1onc(CSc2ccncc2)c1C(=O)NCCCN1CCOCC1	none
Cc1csc(SCC(=O)Nc2sccc2C(N)=O)n1	hgDAF12 agonist 10.8
C(=N\Nc1nc(N2CCCCC2)nc(N2CCCCC2)n1)/c1c[nH]c2ccccc12	ssDAF-12 act 1.1
Cc1ccccc1NC(=O)c1ccc2ccccc2c1	DAX1 inh-2 5.0
COc1ccc(CNC2CCC23CCC(C)CC3)cc1OC (centres undefined)	none (no result: DAX1 inh-1, DAX1 inh-2)
CCN(CC)C1CCN(C(=O)c2cc(COc3ccccc3SC)on2)C1 (centres undefined)	none
COc1ccc2c(c1)CCc1c(C(=O)NCC(C)C)noc1-2	hgDAF12 agonist 13, DAX1 inh-2 5.6
O=C(Nc1ccc(Cl)cc1)OCc1cn(-c2ccc(Cl)cc2)nn1	none
COc1ccc(N2CCN(c3cnc4ccccc4n3)CC2)cc1	hgDAF12 agonist 11
O=C(NNC(=O)c1cc2ccccc2o1)c1ccc(Cl)cc1	none
N/C(=N\OC(=O)C12CC3CC(CC(C3)C1)C2)c1ccccn1	hgDAF12 agonist 11
COC(=O)[C@@]12C[C@@H](CC(=O)NCCCN3CCCC3=O)C(=O)N(CCc3ccc(OC)c(OC)c3)C1=CCC(C)(C)C2	DAX1 inh-1 3.8 (no result: DAX1 inh-2)
COP(=O)(O)[C@@H](CC(C)C)NC(=O)OCc1ccccc1	none (no result: DAX1 inh-2)
C[n+]1cn(/N=C/c2ccccc2)c2ccccc21	hcDAF-12 act 5.8
CS(=O)(=O)N1N=C(c2ccc(Br)cc2)CC1c1ccc2c(c1)OCO2 (centres undefined)	none (no result: DAX1 inh-1, ssDAF-12 act, hcDAF-12 act, hgDAF12 agonist)
CCCOc1ccc(N2C(=O)CC(N(CCc3ccc(OC)c(OC)c3)C(=S)Nc3ccccc3)C2=O)cc1 (centres undefined)	none (no result: DAX1 inh-1, ssDAF-12 act, hcDAF-12 act, hgDAF12 agonist)
O=[N+]([O-])c1cccnc1NCCc1c[nH]c2ccccc12	ssDAF-12 act 1.0, hgDAF12 agonist 12
OCC1OC(n2ccc3c(SCc4ccccc4)ncnc32)C(O)C1O (centres undefined)	hgDAF12 agonist 13.0
Clc1ccc(-c2nnc(SCc3cccc4ccccc34)n2-c2ccc(Cl)cc2)cc1	none (no result: DAX1 inh-2)
O=C(CCN1CCCCC1=O)NC1CCCc2c1cnn2-c1ccccc1F (centres undefined)	none
S=C(Nc1ccccc1)N1CCN(c2ccccn2)CC1	ssDAF-12 act 1.9
C/C(=C/c1[nH]c(N)[n+](CC2CC2)c1Cc1ccccc1)Cn1[nH]c(=O)n(-c2ccccc2)c1=O	none (no result: DAX1 inh-2)
COC(=O)c1c(-c2ccccc2)csc1NC(=O)c1ccco1	hgDAF12 agonist 11
CCC(=O)Nc1ccc(CCC(=O)N2CCCC2)cc1	DAX1 inh-2 5.5
CCOc1ccc(S(=O)(=O)N2CCOCC2)cc1NC(=O)CCN1C(=O)NC2(CCCC2)C1=O	none
Cc1ccc(NC(=O)C2OCCc3ccccc32)cc1C (centres undefined)	hgDAF12 agonist 11
O=C(N/N=C/c1coc2ccccc2c1=O)c1cccc([N+](=O)[O-])c1	none
CCN(CC)CCn1c2ccccc2c2nc3ccccc3nc21	hcDAF-12 act 6.1
CCC(=O)Nc1ccc2oc(-c3ccccc3Br)nc2c1	hgDAF12 agonist 11
O=C(C1CCCCC1)n1ccc2ccc(-c3ccc4ccn(Cc5ccccc5)c4c3)cc21	none (no result: DAX1 inh-2)
COC(=O)[C@]12C[C@H](CC(=O)NCCC(C)C)C(=O)N(Cc3ccccc3)C1=C[C@H](C(C)C)O[C@@H]2C1CC1	none (no result: DAX1 inh-2)
Cc1ccccc1-c1ccc2c(c1)[C@@H]1C[C@H](N(C)CC3CCCCC3)[C@H]([C@H](C)O)CN1CC2	none (no result: DAX1 inh-2)
O=C(Nc1ccc2nc3ccccc3nc2c1)c1ccc(Br)cc1	none
Cc1c(Cl)cnc(NC(=O)COC(=O)c2cc3c(s2)CCC(C)C3)c1Cl (centres undefined)	ssDAF-12 act 1.4
Nc1[nH]n(-c2ccccc2)c(=O)c1N=Nc1ccccc1[N+](=O)[O-]	none
Nc1nc2ccccc2cc1-c1cccs1	DAX1 inh-2 5.4
CCOC(=O)C1(C)CCN1C(=O)c1cc(C)oc1C (centres undefined)	none (no result: DAX1 inh-2)
O=C(NCCc1ccccc1)c1ccc2nccnc2c1	DAX1 inh-1 4.2, hgDAF12 agonist 10.7
CCc1ccccc1NC(=O)CSc1n[nH]c(C)c1[N+](=O)[O-]	DAX1 inh-2 5.3
Cc1ccc(Cc2c(-c3ccc(C#N)cc3)nc3c(C)cc(Br)cn23)cc1	ssDAF-12 act 1.0 (no result: DAX1 inh-2)
Cc1cccc2sc(NC(=O)c3ccc(OCC4CCCO4)cc3)nc12 (centres undefined)	hgDAF12 agonist 13
CCN(CC)CCn1c(C)nc2ccccc21	DAX1 inh-2 4.3
COc1ccc(-c2c(C)nc3c(-c4ccsc4)cnn3c2N)cc1	DAX1 inh-2 5.2
O=c1cc(CN2CCN(c3cccc(C(F)(F)F)c3)CC2)nc2sccn12	none (no result: DAX1 inh-2)
Cc1cc(C)cc(NC(=O)N2CCCN(c3c(Cl)cncc3Cl)CC2)c1	ssDAF-12 act 1.8
C=CCNc1cccc2c1S(=O)(=O)N[C@H](Cc1ccccc1)CO2	none (no result: DAX1 inh-2)
CC(C)(C)CCNc1nc(-c2ccccn2)nnc1-c1ccccc1	none (no result: DAX1 inh-1, DAX1 inh-2)
